Assay results as given in ChEMBL document CHEMBL1961873, “Compounds: GSK PKIS; Assays: Nanosyn kinase panel” (2012).

Columns and labels:
[1] = molecular target: Protein kinase C gamma type (Homo sapiens) (UniProt P05129); settings: at 1 µM;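 further: each value is an averaged percent inhibition of the enzyme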
[2] = molecular target: T1, Protein kinase C iota type (Homo sapiens) (UniProt P41743); settings: at 0.1 µM
T1 sequence (whole entry): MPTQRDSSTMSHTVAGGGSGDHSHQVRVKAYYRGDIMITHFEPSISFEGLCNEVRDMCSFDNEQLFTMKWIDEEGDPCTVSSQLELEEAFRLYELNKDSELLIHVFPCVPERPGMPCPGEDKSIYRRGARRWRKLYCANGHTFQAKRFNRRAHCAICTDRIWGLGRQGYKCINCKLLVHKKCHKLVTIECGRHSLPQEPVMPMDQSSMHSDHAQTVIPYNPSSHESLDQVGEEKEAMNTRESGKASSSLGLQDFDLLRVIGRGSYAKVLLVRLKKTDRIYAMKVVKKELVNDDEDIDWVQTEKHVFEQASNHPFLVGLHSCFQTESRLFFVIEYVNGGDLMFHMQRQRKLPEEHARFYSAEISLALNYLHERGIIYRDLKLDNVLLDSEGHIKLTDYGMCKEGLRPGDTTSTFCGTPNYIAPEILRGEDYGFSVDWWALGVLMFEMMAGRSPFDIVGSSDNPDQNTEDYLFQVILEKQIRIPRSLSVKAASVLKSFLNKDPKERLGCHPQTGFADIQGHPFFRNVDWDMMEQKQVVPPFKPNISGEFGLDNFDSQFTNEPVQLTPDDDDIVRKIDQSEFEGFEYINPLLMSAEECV

[3] = molecular target: T1, Protein kinase C iota type (Homo sapiens); settings: at 1 µM
[4] = molecular target: Protein kinase C theta type (Homo sapiens) (UniProt Q04759); settings: at 0.1 µM
Sequence of Protein kinase C theta type (Homo sapiens) (Q04759 whole entry, looked up): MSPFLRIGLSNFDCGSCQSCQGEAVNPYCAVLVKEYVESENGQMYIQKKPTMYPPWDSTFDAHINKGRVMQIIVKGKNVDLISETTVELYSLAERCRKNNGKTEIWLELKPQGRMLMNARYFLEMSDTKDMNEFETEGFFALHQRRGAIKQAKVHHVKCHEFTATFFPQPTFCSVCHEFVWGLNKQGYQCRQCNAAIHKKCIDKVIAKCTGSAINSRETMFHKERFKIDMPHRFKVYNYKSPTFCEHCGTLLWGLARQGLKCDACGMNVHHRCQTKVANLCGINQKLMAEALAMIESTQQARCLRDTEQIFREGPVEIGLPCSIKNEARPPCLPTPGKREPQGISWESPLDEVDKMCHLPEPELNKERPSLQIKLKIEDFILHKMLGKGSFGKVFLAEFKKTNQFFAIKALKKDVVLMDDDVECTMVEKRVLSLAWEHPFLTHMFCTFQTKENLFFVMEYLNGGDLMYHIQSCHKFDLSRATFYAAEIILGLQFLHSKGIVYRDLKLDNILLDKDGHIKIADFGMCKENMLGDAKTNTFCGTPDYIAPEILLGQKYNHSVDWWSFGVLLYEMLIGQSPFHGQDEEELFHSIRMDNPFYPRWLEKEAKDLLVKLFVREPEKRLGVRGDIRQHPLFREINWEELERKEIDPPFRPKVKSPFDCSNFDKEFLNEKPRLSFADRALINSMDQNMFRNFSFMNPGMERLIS

[5] = molecular target: Protein kinase C theta type (Homo sapiens) (UniProt Q04759); settings: at 1 µM
[6] = molecular target: Protein kinase C beta type (Homo sapiens) (UniProt P05771); settings: at 0.1 µM
Sequence of Protein kinase C beta type (Homo sapiens) (P05771 2-671 limits assumed): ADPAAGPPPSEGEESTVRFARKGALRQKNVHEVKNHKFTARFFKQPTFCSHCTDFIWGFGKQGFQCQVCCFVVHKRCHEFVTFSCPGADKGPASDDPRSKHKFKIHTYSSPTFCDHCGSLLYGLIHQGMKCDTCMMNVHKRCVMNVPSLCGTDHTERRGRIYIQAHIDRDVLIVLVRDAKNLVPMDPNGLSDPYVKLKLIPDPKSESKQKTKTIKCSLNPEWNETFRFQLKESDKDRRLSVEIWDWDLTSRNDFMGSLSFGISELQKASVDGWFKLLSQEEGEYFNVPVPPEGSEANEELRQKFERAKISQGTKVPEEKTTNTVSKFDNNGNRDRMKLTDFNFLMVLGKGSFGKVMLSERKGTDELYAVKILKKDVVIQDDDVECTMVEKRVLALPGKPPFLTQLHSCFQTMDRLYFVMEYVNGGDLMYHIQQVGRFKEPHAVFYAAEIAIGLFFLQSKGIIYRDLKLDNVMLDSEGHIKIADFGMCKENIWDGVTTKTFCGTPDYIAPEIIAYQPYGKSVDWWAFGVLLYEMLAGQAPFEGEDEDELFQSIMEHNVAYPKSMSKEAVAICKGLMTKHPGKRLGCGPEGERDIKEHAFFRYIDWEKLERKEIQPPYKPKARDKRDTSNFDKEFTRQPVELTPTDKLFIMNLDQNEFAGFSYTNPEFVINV

[7] = molecular target: Protein kinase C beta type (Homo sapiens) (UniProt P05771); settings: at 1 µM
[8] = molecular target: T2, Serine/threonine-protein kinase D1 (Homo sapiens) (UniProt Q15139); settings: at 0.1 µM
T2 sequence (whole entry): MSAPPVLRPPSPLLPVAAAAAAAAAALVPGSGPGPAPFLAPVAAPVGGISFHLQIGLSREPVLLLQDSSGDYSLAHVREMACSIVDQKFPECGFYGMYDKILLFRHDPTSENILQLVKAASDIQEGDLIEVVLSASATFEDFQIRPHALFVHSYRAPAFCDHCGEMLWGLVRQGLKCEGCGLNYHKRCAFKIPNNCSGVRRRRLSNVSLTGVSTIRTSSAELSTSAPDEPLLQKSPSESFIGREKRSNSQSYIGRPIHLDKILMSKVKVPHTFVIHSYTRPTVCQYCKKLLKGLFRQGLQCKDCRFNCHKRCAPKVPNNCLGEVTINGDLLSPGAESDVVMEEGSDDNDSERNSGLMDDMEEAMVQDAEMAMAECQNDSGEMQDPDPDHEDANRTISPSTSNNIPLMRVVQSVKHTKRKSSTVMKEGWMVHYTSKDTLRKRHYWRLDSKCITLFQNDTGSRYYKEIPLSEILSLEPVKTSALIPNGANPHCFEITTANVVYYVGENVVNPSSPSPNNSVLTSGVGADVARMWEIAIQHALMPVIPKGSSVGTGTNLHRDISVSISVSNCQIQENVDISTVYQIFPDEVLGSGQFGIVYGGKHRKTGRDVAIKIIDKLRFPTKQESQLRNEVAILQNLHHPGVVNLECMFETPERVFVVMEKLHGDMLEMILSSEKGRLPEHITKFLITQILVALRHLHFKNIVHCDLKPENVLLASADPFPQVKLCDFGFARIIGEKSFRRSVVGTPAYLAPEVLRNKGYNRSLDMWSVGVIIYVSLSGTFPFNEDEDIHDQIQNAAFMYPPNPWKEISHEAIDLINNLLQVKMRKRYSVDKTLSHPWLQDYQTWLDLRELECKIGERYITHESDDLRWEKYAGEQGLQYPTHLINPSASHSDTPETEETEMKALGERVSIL

[9] = molecular target: T2, Serine/threonine-protein kinase D1 (Homo sapiens); settings: at 1 µM
[10] = molecular target: T3, Serine/threonine-protein kinase D2 (Homo sapiens) (UniProt Q9BZL6); settings: at 0.1 µM
T3 sequence (whole entry): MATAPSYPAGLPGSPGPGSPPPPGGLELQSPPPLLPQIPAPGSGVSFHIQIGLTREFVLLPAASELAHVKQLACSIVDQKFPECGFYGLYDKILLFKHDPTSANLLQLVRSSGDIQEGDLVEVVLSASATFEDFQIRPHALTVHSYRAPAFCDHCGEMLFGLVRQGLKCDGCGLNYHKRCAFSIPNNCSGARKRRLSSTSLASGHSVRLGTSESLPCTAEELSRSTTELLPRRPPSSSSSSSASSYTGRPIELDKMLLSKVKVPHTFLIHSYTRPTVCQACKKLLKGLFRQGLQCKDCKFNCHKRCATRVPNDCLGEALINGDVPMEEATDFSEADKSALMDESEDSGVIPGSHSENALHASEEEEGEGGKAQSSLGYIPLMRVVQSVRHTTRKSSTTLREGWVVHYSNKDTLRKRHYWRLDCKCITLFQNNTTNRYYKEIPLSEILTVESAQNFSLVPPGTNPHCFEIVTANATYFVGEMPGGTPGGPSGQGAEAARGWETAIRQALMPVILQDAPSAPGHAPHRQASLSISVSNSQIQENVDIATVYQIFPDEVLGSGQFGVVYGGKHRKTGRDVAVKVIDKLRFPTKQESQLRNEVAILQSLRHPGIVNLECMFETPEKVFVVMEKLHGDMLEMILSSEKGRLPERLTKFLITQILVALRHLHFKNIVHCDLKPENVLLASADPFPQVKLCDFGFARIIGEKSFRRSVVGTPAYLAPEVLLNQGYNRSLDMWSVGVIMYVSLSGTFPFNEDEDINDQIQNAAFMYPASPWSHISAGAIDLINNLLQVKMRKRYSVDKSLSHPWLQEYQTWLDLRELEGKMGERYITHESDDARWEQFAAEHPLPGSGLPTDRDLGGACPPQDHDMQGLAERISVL

[11] = molecular target: T3, Serine/threonine-protein kinase D2 (Homo sapiens); settings: at 1 µM
[12] = molecular target: T4, Serine/threonine-protein kinase D3 (Homo sapiens) (UniProt O94806); settings: at 0.1 µM
T4 sequence (whole entry): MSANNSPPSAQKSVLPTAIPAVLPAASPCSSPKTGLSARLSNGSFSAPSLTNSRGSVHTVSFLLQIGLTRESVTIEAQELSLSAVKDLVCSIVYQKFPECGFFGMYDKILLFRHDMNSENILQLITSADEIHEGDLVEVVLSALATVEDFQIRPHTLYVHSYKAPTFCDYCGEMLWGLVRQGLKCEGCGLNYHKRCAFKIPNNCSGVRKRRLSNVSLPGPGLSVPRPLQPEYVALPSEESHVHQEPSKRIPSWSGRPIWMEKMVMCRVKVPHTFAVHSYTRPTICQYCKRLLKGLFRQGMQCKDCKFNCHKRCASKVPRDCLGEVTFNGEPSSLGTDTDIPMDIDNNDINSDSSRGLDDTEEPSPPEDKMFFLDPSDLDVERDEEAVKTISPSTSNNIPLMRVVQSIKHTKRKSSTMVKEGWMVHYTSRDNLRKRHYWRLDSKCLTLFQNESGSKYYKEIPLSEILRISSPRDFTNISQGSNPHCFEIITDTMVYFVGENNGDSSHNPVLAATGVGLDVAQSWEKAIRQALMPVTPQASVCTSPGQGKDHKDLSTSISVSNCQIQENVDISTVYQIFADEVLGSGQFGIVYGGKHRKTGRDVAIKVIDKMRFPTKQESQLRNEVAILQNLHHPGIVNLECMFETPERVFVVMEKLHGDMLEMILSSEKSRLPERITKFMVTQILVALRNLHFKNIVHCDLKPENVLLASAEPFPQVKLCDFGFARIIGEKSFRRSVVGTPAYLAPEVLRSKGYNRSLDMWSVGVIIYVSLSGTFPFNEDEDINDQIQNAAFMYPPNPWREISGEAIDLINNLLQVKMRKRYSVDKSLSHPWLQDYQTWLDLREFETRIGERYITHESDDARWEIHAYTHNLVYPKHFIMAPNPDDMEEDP

[13] = molecular target: T4, Serine/threonine-protein kinase D3 (Homo sapiens); settings: at 1 µM
[14] = molecular target: T5, cGMP-dependent protein kinase 1 (Homo sapiens) (UniProt Q13976); settings: at 0.1 µM
T5 sequence (whole entry): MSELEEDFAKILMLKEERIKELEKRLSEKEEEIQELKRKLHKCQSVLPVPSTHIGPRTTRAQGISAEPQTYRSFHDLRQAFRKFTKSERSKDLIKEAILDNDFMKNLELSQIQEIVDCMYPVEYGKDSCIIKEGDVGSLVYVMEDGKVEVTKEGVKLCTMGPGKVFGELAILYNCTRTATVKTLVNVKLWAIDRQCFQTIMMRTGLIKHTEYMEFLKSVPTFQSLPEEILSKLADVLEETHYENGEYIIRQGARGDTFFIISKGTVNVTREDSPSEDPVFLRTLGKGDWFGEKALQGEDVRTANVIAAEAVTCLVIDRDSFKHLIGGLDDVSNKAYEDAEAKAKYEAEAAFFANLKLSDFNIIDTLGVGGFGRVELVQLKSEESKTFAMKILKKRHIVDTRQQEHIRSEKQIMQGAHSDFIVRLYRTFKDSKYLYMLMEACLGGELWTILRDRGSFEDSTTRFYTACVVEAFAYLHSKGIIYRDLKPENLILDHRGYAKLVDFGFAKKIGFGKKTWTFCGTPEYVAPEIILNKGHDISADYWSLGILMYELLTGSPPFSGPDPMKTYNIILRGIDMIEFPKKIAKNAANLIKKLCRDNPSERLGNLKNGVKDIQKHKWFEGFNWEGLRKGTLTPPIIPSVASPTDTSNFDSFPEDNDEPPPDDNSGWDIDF

[15] = molecular target: T5, cGMP-dependent protein kinase 1 (Homo sapiens); settings: at 1 µM
[16] = molecular target: T6, cGMP-dependent protein kinase 2 (Homo sapiens) (UniProt Q13237); settings: at 0.1 µM
T6 sequence (whole entry): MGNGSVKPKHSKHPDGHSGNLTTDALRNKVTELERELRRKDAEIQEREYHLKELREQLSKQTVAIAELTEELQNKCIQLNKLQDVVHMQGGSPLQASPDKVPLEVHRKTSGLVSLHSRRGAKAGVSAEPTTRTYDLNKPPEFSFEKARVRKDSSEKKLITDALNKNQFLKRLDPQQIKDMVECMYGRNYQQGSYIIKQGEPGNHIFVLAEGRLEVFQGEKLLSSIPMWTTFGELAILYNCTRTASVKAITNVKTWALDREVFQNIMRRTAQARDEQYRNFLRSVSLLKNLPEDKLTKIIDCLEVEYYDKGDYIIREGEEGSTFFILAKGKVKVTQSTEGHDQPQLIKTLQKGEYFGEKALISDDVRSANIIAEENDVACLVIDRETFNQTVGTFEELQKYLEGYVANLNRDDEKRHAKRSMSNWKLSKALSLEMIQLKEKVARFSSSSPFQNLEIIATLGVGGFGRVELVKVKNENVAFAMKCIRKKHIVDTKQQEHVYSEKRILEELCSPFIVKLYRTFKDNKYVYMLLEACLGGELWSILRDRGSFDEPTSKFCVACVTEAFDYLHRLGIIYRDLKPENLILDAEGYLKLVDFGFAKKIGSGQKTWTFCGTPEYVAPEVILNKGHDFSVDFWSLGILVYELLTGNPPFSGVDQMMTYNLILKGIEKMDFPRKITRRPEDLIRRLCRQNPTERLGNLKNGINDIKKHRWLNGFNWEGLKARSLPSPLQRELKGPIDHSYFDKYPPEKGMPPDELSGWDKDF

[17] = molecular target: T6, cGMP-dependent protein kinase 2 (Homo sapiens); settings: at 1 µM
[18] = molecular target: T7, cAMP-dependent protein kinase catalytic subunit PRKX (Homo sapiens) (UniProt P51817); settings: at 0.1 µM
T7 sequence (whole entry): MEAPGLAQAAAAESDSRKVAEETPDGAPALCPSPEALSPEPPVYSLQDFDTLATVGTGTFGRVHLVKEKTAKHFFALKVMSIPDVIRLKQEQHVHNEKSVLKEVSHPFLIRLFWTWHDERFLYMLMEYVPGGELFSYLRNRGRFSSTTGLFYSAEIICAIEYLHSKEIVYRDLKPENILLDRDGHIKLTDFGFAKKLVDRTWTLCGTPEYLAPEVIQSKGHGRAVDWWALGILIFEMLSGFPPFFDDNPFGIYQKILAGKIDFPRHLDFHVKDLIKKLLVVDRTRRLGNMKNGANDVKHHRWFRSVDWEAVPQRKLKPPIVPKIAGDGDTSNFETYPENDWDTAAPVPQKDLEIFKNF

[19] = molecular target: T7, cAMP-dependent protein kinase catalytic subunit PRKX (Homo sapiens); settings: at 1 µM
[20] = molecular target: Rho-associated protein kinase 1 (Homo sapiens) (UniProt Q13464); settings: at 0.1 µM;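 further: values are mean percent inhibition of ROCK1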
Sequence of Rho-associated protein kinase 1 (Homo sapiens) (Q13464 2-1354 limits assumed): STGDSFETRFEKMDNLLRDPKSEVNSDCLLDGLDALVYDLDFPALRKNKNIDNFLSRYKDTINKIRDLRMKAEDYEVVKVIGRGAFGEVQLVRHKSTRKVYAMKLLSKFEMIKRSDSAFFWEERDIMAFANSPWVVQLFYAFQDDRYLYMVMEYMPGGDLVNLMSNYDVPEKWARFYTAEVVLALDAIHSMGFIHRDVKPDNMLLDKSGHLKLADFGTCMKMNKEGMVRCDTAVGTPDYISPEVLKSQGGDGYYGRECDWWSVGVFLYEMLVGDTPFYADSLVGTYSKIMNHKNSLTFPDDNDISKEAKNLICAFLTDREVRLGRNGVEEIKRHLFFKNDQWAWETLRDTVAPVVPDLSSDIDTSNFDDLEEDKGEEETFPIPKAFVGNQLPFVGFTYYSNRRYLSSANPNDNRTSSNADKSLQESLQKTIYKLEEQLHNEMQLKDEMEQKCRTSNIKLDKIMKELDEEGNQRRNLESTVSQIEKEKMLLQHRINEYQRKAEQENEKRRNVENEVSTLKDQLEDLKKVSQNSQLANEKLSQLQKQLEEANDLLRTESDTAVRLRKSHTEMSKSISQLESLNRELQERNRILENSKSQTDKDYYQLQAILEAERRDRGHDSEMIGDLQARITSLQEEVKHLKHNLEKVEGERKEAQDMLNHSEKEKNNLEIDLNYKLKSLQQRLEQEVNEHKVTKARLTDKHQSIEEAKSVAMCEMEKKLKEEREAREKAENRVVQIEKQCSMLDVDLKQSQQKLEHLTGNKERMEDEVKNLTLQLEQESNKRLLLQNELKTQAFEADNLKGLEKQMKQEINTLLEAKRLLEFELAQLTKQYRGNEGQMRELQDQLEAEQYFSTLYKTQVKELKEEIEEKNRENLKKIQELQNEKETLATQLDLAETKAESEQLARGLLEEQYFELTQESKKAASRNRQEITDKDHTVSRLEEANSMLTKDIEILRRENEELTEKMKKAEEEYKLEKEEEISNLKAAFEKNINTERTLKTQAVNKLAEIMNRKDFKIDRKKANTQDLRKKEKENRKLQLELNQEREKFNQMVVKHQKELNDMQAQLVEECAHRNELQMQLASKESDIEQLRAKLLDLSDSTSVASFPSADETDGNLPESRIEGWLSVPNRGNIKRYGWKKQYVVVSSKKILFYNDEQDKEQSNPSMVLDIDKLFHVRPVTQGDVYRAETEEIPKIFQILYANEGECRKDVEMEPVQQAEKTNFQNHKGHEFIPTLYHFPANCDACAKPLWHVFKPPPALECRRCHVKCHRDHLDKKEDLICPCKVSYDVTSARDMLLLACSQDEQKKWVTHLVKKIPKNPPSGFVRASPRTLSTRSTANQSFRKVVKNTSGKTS

Row | SMILES | inhibition [1] [%] | inhibition [2] [%] | inhibition [3] [%] | inhibition [4] [%] | inhibition [5] [%] | inhibition [6] [%] | inhibition [7] [%] | inhibition [8] [%] | inhibition [9] [%] | inhibition [10] [%] | inhibition [11] [%] | inhibition [12] [%] | inhibition [13] [%] | inhibition [14] [%] | inhibition [15] [%] | inhibition [16] [%] | inhibition [17] [%] | inhibition [18] [%] | inhibition [19] [%] | inhibition [20] [%]
1 | CN(C)c1cc2c(Nc3ccc4c(cnn4Cc4ccccc4)c3)ncnc2cn1 | -1.38 | 0.79 | 1.74 | 0.5 | 0.28 | 0.51 | 0.93 | 2.68 | 5.12 | 3.3 | 4.01 | 3.24 | 4.21 | 0.2 | 4.15 | 2.57 | 2.77 | 1.48 | 0.84 | 0.25
2 | COc1cc2ncnc(Nc3ccc4c(cnn4Cc4ccccc4)c3)c2cc1OC | 2.04 | 0.72 | 0.48 | 0.78 | 0.99 | 0.94 | 0.88 | 2.89 | 5.2 | 2.96 | 3 | 2.69 | 4.17 | 1.58 | 1.78 | 1.02 | 0.7 | 1.5 | 1.55 | 2.33
3 | Cc1cc(-c2ccccn2)cc(C)c1/C=C/c1cncc(-c2nn[nH]n2)c1 | 2.83 | 0.86 | 1.38 | 1.86 | 3.08 | 1.2 | 2.79 | 6.68 | 11 | 6.87 | 12.2 | 6.27 | 12.1 | 3.51 | 5.76 | 2.46 | 5.89 | 2 | 2.53 | 2.04
4 | CS(=O)(=O)Nc1cccc(-c2ccc3c(NC(=O)C4CC4)n[nH]c3c2)c1 | 1.59 | 0.49 | 0.91 | -0.5 | -0.76 | -0.25 | 0.61 | 0.96 | 2.34 | 2.1 | 3.59 | 1.24 | 2.48 | -0.41 | 1.73 | 1.34 | 2.16 | 0.39 | -0.61 | 0.24
